Screening results deposited in PubChem BioAssay by several laboratories.
Mcl1-Bid inh: Mcl-1/Bid binding inhibitors, primary screen, biochemical, TR-FRET, 1536-well | Induced myeloid leukemia cell differentiation protein Mcl-1 (Homo sapiens), Q07820 | hit rate 0.97% among 220,000 | TR-FRET Mcl-1/Bid-Dy647 peptide binding | inhibition, % at 21.7 µM;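 active means compounds that cut the binding signal by more than half at the single screening dose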;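 further: His-tagged Mcl-1 with europium anti-His antibody binding Bid BH3 peptide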
Mcl1-Noxa inh: Mcl-1/Noxa binding inhibitors, primary screen, biochemical, TR-FRET, 1536-well. inhibition, % at 21.7 µM. AID 1022, 2008. hit rate 1.5% among 220,000. TR-FRET Mcl-1/Noxa peptide binding, 2 h;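 active means compounds that cut the protein-peptide binding signal by more than 50% relative to plate controls in a single-dose test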;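 further: His-tagged Mcl-1 with rhodamine Noxa BH3 peptide and terbium anti-His antibody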
p47phox inh: p47phox/p22phox peptide binding inhibitors, primary screen, biochemical, uHTS, NADPH oxidase regulatory subunit | inhibition, % at 24.7 µM | Neutrophil cytosol factor 1 (Homo sapiens), P14598 | fluorescence polarization, 2 h | hit rate 0.53% among 220,000;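 active means inhibition above about 30%, limit read from the data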
Target sequence (P14598 whole entry, looked up): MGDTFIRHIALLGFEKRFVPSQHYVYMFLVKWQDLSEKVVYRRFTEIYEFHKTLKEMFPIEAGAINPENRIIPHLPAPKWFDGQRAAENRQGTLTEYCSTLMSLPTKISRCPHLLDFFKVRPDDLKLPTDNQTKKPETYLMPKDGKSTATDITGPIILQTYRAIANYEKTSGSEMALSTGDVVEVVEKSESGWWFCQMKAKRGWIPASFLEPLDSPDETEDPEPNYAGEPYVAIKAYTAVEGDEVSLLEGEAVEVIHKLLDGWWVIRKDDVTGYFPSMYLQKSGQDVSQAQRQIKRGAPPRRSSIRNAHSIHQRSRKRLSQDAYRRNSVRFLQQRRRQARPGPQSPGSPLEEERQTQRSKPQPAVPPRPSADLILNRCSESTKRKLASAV
Bim-Mcl-1: inhibitors of Bim peptide binding to Mcl-1, primary screen, biochemical, bead-based flow cytometry, multiplex | AID 1009, 2008 | inhibition, % at 10 µM | hit rate 0.1% among 190,000 | Induced myeloid leukemia cell differentiation protein Mcl-1 (Homo sapiens), Q07820 | Bim peptide-Mcl-1 binding; in the data active means inhibition above about 40%
14-3-3 Bad PPI: inhibitors of 14-3-3 zeta/Bad binding, primary screen, biochemical, TR-FRET, bovine 14-3-3 zeta; inhibition, % at 21.7 µM; hit rate 0.71% among 220,000; TR-FRET 14-3-3zeta/Dy647-pBad peptide displacement, 1 h;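 active means inhibition above about 70%, limit read from the data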
Target sequence (P63103 whole entry, looked up): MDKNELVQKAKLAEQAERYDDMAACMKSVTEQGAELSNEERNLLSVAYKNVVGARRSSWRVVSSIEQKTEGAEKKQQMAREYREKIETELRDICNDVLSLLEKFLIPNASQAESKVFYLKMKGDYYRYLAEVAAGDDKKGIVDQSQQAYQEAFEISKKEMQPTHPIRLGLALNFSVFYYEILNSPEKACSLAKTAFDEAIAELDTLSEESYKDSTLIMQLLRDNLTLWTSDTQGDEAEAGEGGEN
Large screens that a line does not name were inactive; [ ] = dose if it differs, or a comment. Only some compounds are listed: those with a hit (about 3.2% of all), similar ones and a draw of the others.

C=CC(=O)NCCCc1cc(C(C)(C)C)c(O)c(C(C)(C)C)c1	none
CC1(C)Cc2c(C#N)c(N3CCN(C(=O)c4ccco4)CC3)nc(-c3ccco3)c2CS1	Mcl1-Noxa inh 53.4
Cc1cccn2c(=O)c(/C=C(\C#N)C(=O)NCc3ccccc3)c(N3CCC(C(N)=O)CC3)nc12	none (no result: Bim-Mcl-1)
NS(=O)(=O)c1ccc(NC(=S)NC(=O)/C=C/c2ccco2)cc1	Mcl1-Noxa inh 88.7
CCS(=O)(=O)N1CCN(C(C)CCc2ccccc2)CC1 (centres undefined)	Mcl1-Bid inh 77, Mcl1-Noxa inh 91, 14-3-3 Bad PPI 70
COc1cccc(CN(C)C(=O)c2csc3c2CCCC3)c1OC	none
CC1CC(C)CN(CCOCCSc2ccccc2)C1 (centres undefined)	Mcl1-Bid inh 69
Cn1nc(C(=O)NCCOc2ccccc2)c2ccccc2c1=O	14-3-3 Bad PPI 74.7
Cc1cn(CC2COC(C)(C)O2)c(=O)[nH]c1=O (centres undefined)	Mcl1-Noxa inh 73.1
CCOC(=O)NNc1ccc2nonc2c1[N+](=O)[O-]	Mcl1-Noxa inh 96.9 (no result: Bim-Mcl-1)
O=C(O)Cn1nc2ccccc2n1	none
COc1ccc(/C=N/Nc2nc(-c3ccc(C)cc3)c(NC(C)=O)s2)cc1OC	Mcl1-Noxa inh 56.8 (no result: Bim-Mcl-1)
CCc1ccc(N(C)S(=O)(=O)c2ccc3[nH]cc(C(=O)NCCN4CCOCC4)c(=O)c3c2)cc1	none
COc1ccc(C(=O)N(NC(=O)Oc2ccccc2)C(C)(C)C)cc1	none
COc1ccc(C(=O)NC(CO)c2nnc(SCc3ccc(Cl)c(Cl)c3)n2C)cc1 (centres undefined)	Bim-Mcl-1 41.0
COc1ccc(/C=C(\C#N)C(=O)Nc2cccc3ncccc23)cc1OC	Mcl1-Noxa inh 55.2 (no result: Bim-Mcl-1)
Cc1cccc(OCC(O)CN2CC3(C)CC2CC(C)(C)C3)c1 (centres undefined)	none
Cc1ccc(NC(=O)CN2C(=O)S/C(=C/c3ccc(O)c([N+](=O)[O-])c3)C2=O)cc1C	Mcl1-Noxa inh 72.6, 14-3-3 Bad PPI 83.5
O=C(COC(=O)C1CCN(S(=O)(=O)c2cc([N+](=O)[O-])ccc2Cl)CC1)Nc1ncc(Cl)cc1Cl	Mcl1-Noxa inh 69
NC(=O)COc1c(-c2ccccc2)oc2ccccc2c1=O	Mcl1-Bid inh 97
O=C(CCc1ccccc1)Nc1ccccc1	none
CS(=O)(=O)N1CCN(Cc2ccccc2C(F)(F)F)CC1	none
CCC(C)(C)n1nnnc1C(c1ccc(O)c(OC)c1)N1CCN(c2nc3ccccc3s2)CC1 (centres undefined)	Mcl1-Noxa inh 67.5
Cc1cc(NS(=O)(=O)c2ccccc2)c(C)c(Cl)c1O	none
COc1ccc2c(c1)CC/C(=C\Nc1ccc3c(c1)OCO3)C2=O	Mcl1-Noxa inh 73.4
Cc1[nH]nc(SCC(=O)N(C)c2ccccc2)c1[N+](=O)[O-]	none
C=CCNC(=S)NNC(=O)c1ccc([N+](=O)[O-])cc1	Mcl1-Noxa inh 67.6
O=C(COC(=O)c1ccc2ccccc2n1)NCc1ccccc1	none
CCOC(=O)c1sc(N)nc1C(C)(C)C	14-3-3 Bad PPI 74.1
O=C(CN1N=C(c2ccccc2)CCC1=O)NCCCN1CCc2ccccc2C1	none
CCOC(=O)Cc1csc(SCn2nnc3ccccc3c2=O)n1	none
COc1ccc(/C=N/N2CCOCC2)cc1Cn1cc([N+](=O)[O-])cn1	none (no result: Bim-Mcl-1)
CCn1c2ccccc2c2cc(NC(=O)CSc3nnc(-c4ccc(OC)c(OC)c4)n3N)ccc21	none
Cc1cc(C(=O)N/N=C/c2ccncc2)c(C)o1	none (no result: Bim-Mcl-1)
O=C(Nc1ccc2nc(-c3ccccc3)[nH]c2c1)c1cccs1	none
COc1ccccc1NC(=O)C(=O)N/N=C/c1ccc([N+](=O)[O-])s1	Mcl1-Bid inh 93, Mcl1-Noxa inh 93, 14-3-3 Bad PPI 84
Cc1ccc(C)c(NC(=O)CSc2nnc(-c3ccco3)o2)c1	none
O=C(CSc1nc(-c2ccc(F)cc2)nc2c1Cc1ccccc1O2)Nc1cccc(C(=O)O)c1	14-3-3 Bad PPI 95
CC1CCc2sc(NC(=O)C3CC(Cl)=CCC3C(=O)O)c(C#N)c2C1 (centres undefined)	none
CCC(=O)NC(c1ccc(OC)c(OC)c1)c1cc(Cl)c2cccnc2c1O (centres undefined)	p47phox inh 40
CCOc1c(OC(C)=O)ccc(/C=C2\N=C(SCC)SC2=O)c1[N+](=O)[O-]	none
Clc1ccccc1-c1nc(-c2ccncc2)no1	14-3-3 Bad PPI 72.9 (no result: Bim-Mcl-1)
O=C(/C=C/c1ccco1)NC(=S)Nc1cccc(-c2nc3ccccc3o2)c1	Mcl1-Bid inh 64.6 (no result: Mcl1-Noxa inh)
CC(C)(C)c1nc(NC(=O)Nc2ccccc2)sc1Br	none
NC(=O)N/N=C/c1ccc(OCc2cccc(Cl)c2)cc1	none
CCCCCCNC(=O)CCCCCNS(=O)(=O)c1ccc(Br)cc1	none
CCOc1cc(/C=N/NC(=O)c2ccc(-c3csc(Nc4ccc(C)cc4)n3)cc2)ccc1OCC(=O)O	Mcl1-Noxa inh 86, 14-3-3 Bad PPI 75
CCCN1Cc2cccc(C(=O)NC(CC(=O)OCC)c3ccc(OCC)c(OC)c3)c2C1=O (centres undefined)	none
O=C(Nc1cccc(S(=O)(=O)N2CCCCCC2)c1)c1ccc2c(c1)OCO2	14-3-3 Bad PPI 78
CCN1CCN(Cc2ccc(NC(=O)c3cc(NC(=O)C(=O)c4c[nH]c5ccccc45)cc(OC)c3)cc2C(F)(F)F)CC1	p47phox inh 37.3 (no result: Bim-Mcl-1)
Cc1nn(-c2ccccc2)c(NC(=O)c2cccs2)c(-c2ccccc2Cl)c1=O	none (no result: Bim-Mcl-1)
Cc1ccccc1OCC(=O)NNC(=O)CSc1nc(N)cc(N)n1	none
O=C(N/N=C/c1cccc(O)c1)c1ccc(NC(=O)c2cccc([N+](=O)[O-])c2)cc1	Mcl1-Noxa inh 60
O=C1C2C3C=CC(C3)C2C(=O)N1CCCCN1C(=O)C2C3C=CC(C3)C2C1=O (centres undefined)	14-3-3 Bad PPI 73
C#CCNC(=O)C1=C[C@H](c2csc3ccccc23)C[C@H](OCCCCO)O1	none
Oc1ccccc1-c1cc(-c2ccco2)[nH]n1	none
CN(C)c1ccc(NC(=O)CSc2nc(N)c(C(=O)Nc3ccc(N(C)C)cc3)s2)cc1	Mcl1-Noxa inh 72.9
NNC(=O)c1csc(-c2ncc(C(F)(F)F)cc2Cl)n1	none (no result: Bim-Mcl-1)
COc1ccc(-c2nnn(CC(=O)N(CCCO)C(C(=O)NC3CCCC3)c3ccncc3)n2)cc1 (centres undefined)	Mcl1-Bid inh 87
CCOC(=O)c1ccc(N2C(=O)CC(NNC(=O)c3ccc(Br)s3)C2=O)cc1 (centres undefined)	none (no result: Bim-Mcl-1)
O=C1SC(SCc2ccccc2Cl)=N/C1=C\c1ccc(C(=O)O)cc1	Mcl1-Noxa inh 80
Cc1ccc(Nc2nnc(SCC(=O)NCc3ccco3)s2)cc1	Mcl1-Noxa inh 53
CCOC(=O)C(=CNc1ccc(Cl)cn1)C(=O)OCC	none (no result: Bim-Mcl-1)
